High-throughput results: PubChem, National Center for Advancing Translational Sciences (NCATS)
Giardia kill – Small Molecules that selectively kill Giardia lamblia: qHTS; 340,000 tested, 0.15% active; AID 540267, 2011; Giardia lamblia trophozoite viability; activity change, % at 7.66 µM, hits read low; in the data active means activity change below about -80%; inconclusive means between about -30% and that limit;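 further: parasites exposed to compound for two days anaerobically before the ATP read; on the % scale 0 is the no-effect control and ±100 the full control effect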
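Trophozoites 100 cells/well + cpd; 48 hrs, 37 deg C, anaerobic. ATPLite 1-Step added, 15-30 min RT, luminescence read (ATP-based viability).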
MCF10A rerep – A quantitative high throughput screen for small molecules that induce DNA re-replication in MCF 10a normal breast cells. 350,000 tested, 2.9% active. Potency, µM (titrated, usually from 46.1 µM), for inactives: at the highest dose activity, positive = re-replication, actives largely listed as activators. AID 624296, 2012. MCF 10A DNA re-replication, Hoechst nuclear intensity, 48 h; further: potency means the concentration at half of the fitted maximal effect; % of control where 0% means no effect; nearly all actives have a fitted effect of over 50% in size
SW480 rerep – A quantitative high throughput screen for small molecules that induce DNA re-replication in SW480 colon adenocarcinoma cells; Potency, µM (series often up to 46.1 µM), for the others: top-dose re-replication activation, most hits filed as activators; SW480 DNA re-replication, Hoechst DNA content imaging, 48 h; 340,000 tested, 1.8% active; AID 624297, 2012; further: potency means the concentration at half of the fitted maximal effect; % of control where 0% means no effect; nearly all actives have a fitted effect of over 55% in size
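DNA re-replication was detected as more nuclei of elevated Hoechst intensity after 48 hr exposure to compound (23 nL pinned per well of 250 cells).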
IL-1B inflam inh – qHTS for Inhibitors of Inflammasome Signaling: IL-1-beta AlphaLISA Primary Screen | THP-1 LPS/ATP IL-1B secretion, AlphaLISA, 16 h; hits give low values | activity change, % at 57.5 µM | 360,000 tested, 4.7% active; in the data active means activity change below about -50%; inconclusive means mostly about -30% to -49%; further: on the % scale 0 is the no-effect control and ±100 the full control effect
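Secreted IL-1B measured by AlphaLISA bead assay after 16 h compound exposure of THP-1 cells; compounds (final up to 57.5 uM) added 1 h before LPS (250 ng/mL) and ATP (1.25 mM) stimulation; lower signal means less secretion.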
Vif-APOBEC3G blk – qHTS for Inhibitors of Vif-A3G Interactions: qHTS; HeLa A3G-eYFP + Vif (tagged APOBEC3G with the HIV-1 protein that degrades it), YFP fluorescence, overnight; Potency, µM (doses to about 46.1 µM), without a hit: at the top dose activity, negative = active, usual class: inhibitors; DNA dC->dU-editing enzyme APOBEC-3G (Homo sapiens), Q9HC16; 410,000 tested, 0.076% active; further: potency means the concentration at half of the fitted maximal effect; on the % scale 0 is the no-effect control and ±100 the full control effect; nearly all actives have a fitted effect of over 60% in size
Target sequence (Q9HC16 whole entry, looked up): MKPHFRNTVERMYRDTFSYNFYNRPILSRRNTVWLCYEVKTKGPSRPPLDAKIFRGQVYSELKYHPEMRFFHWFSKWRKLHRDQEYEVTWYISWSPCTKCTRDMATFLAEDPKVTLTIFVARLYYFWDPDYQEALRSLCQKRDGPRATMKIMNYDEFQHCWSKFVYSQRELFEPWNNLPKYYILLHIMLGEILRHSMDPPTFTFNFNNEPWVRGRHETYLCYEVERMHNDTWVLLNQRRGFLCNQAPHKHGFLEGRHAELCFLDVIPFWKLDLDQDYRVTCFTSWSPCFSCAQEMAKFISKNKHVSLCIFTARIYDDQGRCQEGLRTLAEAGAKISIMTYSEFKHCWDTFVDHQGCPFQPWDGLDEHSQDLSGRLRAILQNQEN
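HeLa cells stably expressing Vif and C-terminally eYFP-tagged A3G, seeded overnight at 37 deg C, then exposed to compound by pintool overnight at 37 deg C. Rise in yellow fluorescence (Ex 488/Em 500-530, Acumen) marks blocked Vif-driven A3G degradation.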
Vif-APOBEC3F blk – qHTS for Inhibitors of Vif-A3F Interactions: qHTS; HeLa A3F-eYFP + Vif (tagged APOBEC3F with the HIV-1 protein that degrades it), YFP fluorescence increase; Potency, µM (doses to about 46.1 µM), for the others: at the top dose activity, negative = active; 390,000 tested, 0.2% active; further: potency means the concentration at half of the fitted maximal effect; % of control where 0% means no effect; nearly all actives have a fitted effect of over 65% in size
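HeLa cells stably expressing Vif plus C-terminally eYFP-tagged A3F were seeded, incubated overnight at 37 deg C, dosed with compound, incubated overnight again at 37 deg C. Yellow fluorescence (Ex 488/Em 500-530) reported blocked Vif-mediated A3F-eYFP degradation.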
* = called active by the depositor; [ ] = dose if it differs, or a comment. Compounds with a hit are over-represented: about 6.9% of the library has one in this group of screens. Unless noted, the call rests on the fitted dose curve; in most records, active means well fitted curve in the direction sought with a large enough effect; inconclusive means small, poorly fitted or top-dose-only effect, or another doubt; inactive means no such curve, though single readings can be large; an effect the other way counts as inactive or inconclusive.

`COc1cc(C(=O)OCC#N)ccc1OCc1c(C)noc1C` gave Giardia kill -1, MCF10A rerep 4.1µM*, SW480 rerep 10µM*, IL-1B inflam inh 81, Vif-APOBEC3G blk inconclusive and Vif-APOBEC3F blk 4%.
For CCn1c(=O)c2cc(C(=O)N3CCN(c4cccc(OC)c4)CC3)sc2c2ccccc21 the results were Vif-APOBEC3G blk -1% and Vif-APOBEC3F blk 0%.
For Cn1c(-n2cccc2)c(-c2c(-c3ccc(F)cc3)[nH]c3c2c(=O)n(C)c(=O)n3C)c(=O)n(C)c1=O the results were Vif-APOBEC3G blk 3% and Vif-APOBEC3F blk 3%.
`CN(C)CCCN(C(=O)CCOc1ccccc1)c1nc2c(F)cccc2s1` gave Giardia kill -9, MCF10A rerep inconclusive, SW480 rerep inconclusive, IL-1B inflam inh -60*, Vif-APOBEC3G blk inconclusive and Vif-APOBEC3F blk 5%.
For Nc1ncnc2c1ncn2[C@@H]1O[C@H](CO)[C@@H](O)[C@@H]1O the results were Giardia kill -30, MCF10A rerep 7.3µM*, SW480 rerep -57%, IL-1B inflam inh -3, Vif-APOBEC3G blk 1% and Vif-APOBEC3F blk -4%.
Screening CC(=O)/C=C/n1c(=S)oc2ccccc21 returned Giardia kill -6, MCF10A rerep 3.3µM*, SW480 rerep 4%, IL-1B inflam inh -98*, Vif-APOBEC3G blk 0% and Vif-APOBEC3F blk 4%.
CN1CCC[C@H]1CCNc1ccc2c(=O)c3ccccc3n(C)c2c1 was read as Giardia kill -1, MCF10A rerep -24%, SW480 rerep -105%[9.22 µM], IL-1B inflam inh -72*, Vif-APOBEC3G blk 11% and Vif-APOBEC3F blk inconclusive.
`CCOc1cc(CNCCSc2nnnn2C)cc(Br)c1OCc1ccccc1F` gave Giardia kill 7, MCF10A rerep inconclusive, SW480 rerep inconclusive, IL-1B inflam inh -65*, Vif-APOBEC3G blk -6% and Vif-APOBEC3F blk -4%.
For CCOc1ccc2nc(N(CCN(C)C)C(=O)c3ccc4c(c3)CCCC4)sc2c1 the results were Giardia kill -24, MCF10A rerep 27%, SW480 rerep 5%, IL-1B inflam inh -65*, Vif-APOBEC3G blk 3% and Vif-APOBEC3F blk 2%.
For NC(=O)C(F)(F)C12OC3C4C5CC(C6C5C3C61)C42 (centres undefined) the results were Giardia kill 9, MCF10A rerep 21µM*, SW480 rerep inconclusive, IL-1B inflam inh 13, Vif-APOBEC3G blk 1% and Vif-APOBEC3F blk -2%.
Cc1ccc(Sc2ccc(NC(=O)CCl)cc2)c(C)c1 was read as Giardia kill -20, MCF10A rerep inconclusive, SW480 rerep inconclusive, IL-1B inflam inh -67*, Vif-APOBEC3G blk -9% and Vif-APOBEC3F blk 3%.
For O=C(CN1C(=O)c2cccc3cccc1c23)Nc1ccc(S(=O)(=O)N2CCOCC2)cc1 the results were Giardia kill -3, MCF10A rerep 14%, SW480 rerep 2%, IL-1B inflam inh -28, Vif-APOBEC3G blk 0% and Vif-APOBEC3F blk -8%.
`CCN(CC)c1ccc2c(C)c(Cl)c(=O)oc2c1` gave Giardia kill 2, MCF10A rerep 4.1µM*, SW480 rerep inconclusive, IL-1B inflam inh 19, Vif-APOBEC3G blk -3% and Vif-APOBEC3F blk 0%.
`COc1cc2c(cc1OC)C(COc1ccc3c(C)cc(=O)oc3c1)N(C(=O)c1ccccc1C)CC2` (centres undefined) gave Vif-APOBEC3G blk 4% and Vif-APOBEC3F blk -12%.
`CCCCCCNC(=O)O[C@H]1Cn2c(=O)ccc(=O)n2[C@@H]2CN(S(=O)(=O)c3ccc(C)cc3)C[C@]12O` gave IL-1B inflam inh -106*, Vif-APOBEC3G blk -19% and Vif-APOBEC3F blk 0%.
